Here are results for 17 molecules from PubChem BioAssay (EPA / NIEHS).

Molecules are shown by their SMILES. Records with an inconclusive call do not appear. Calls of active or inactive are those of the source. The calls were made as follows, unless noted: active = hit-call score of the fitted dose curve at least 0.9, where 1 is the maximum; inconclusive = response in the unintended direction; inactive = score below 0.9.

Assay [1] is described as follows: Tanguay_ZF_120hpf_JAW_legacy: (Legacy) Oregon State University Tanguay Lab 120 Hour Post-fertilization zebrafish Assay for Jaw Malformation (AID 2283638).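 As to AC50: active means more embryos with jaw malformation than DMSO controls.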 The procedure, abridged: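 Dechorionated Tropical 5D wild-type zebrafish embryos, one per well, exposed statically from 6 hpf to 120 hpf at 28C in 0.64% DMSO. Jaw malformation was scored by brightfield microscopy as present or absent. It was not scored in dead embryos.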

The nature of assay [2]: Tanguay_ZF_120hpf_OTIC_legacy: (Legacy) Oregon State University Tanguay Lab 120 Hour Post-fertilization zebrafish Assay for Otic Vesicle Malformation (AID 2283639). A digest of the protocol:
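Otic vesicle malformation is read as a yes/no morphology call at 120 hpf. Exposure is static at 28C with 0.64% (vol/vol) DMSO; embryos that die are excluded from non-mortality endpoints.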

Assay [3] in a line: Tanguay_ZF_120hpf_PE_legacy: (Legacy) Oregon State University Tanguay Lab 120 Hour Post-fertilization zebrafish Assay for Pericardial Edema (AID 2283640).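 As to AC50: potency for increased incidence of pericardial edema versus DMSO baseline.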 A digest of the protocol: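 Tropical 5D wild-type zebrafish embryos were statically exposed until 120 hpf at 28C, with 0.64% DMSO final. Pericardial edema was scored by brightfield as present or absent; endpoints were not scored in dead embryos.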

Assay [4] is described as follows: Tanguay_ZF_120hpf_BRAI_legacy: (Legacy) Oregon State University Tanguay Lab 120 Hour Post-fertilization zebrafish Assay for Brain Malformation (AID 2283641). A digest of the protocol: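 Tropical 5D wild-type zebrafish embryos exposed statically until 120 hpf at 28C, 0.64% DMSO final, sealed and dark. Brain malformation scored present/absent by brightfield at 120 hpf; dead embryos excluded. Trimethyltin chloride 5uM positive control.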

A short description of assay [5]: Tanguay_ZF_120hpf_SOMI_legacy: (Legacy) Oregon State University Tanguay Lab 120 Hour Post-fertilization zebrafish Assay for Somite Malformation (AID 2283647). The procedure, abridged: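 Dechorionated Tropical 5D wild-type zebrafish embryos, one per well from 6 hpf, statically exposed at 28C to 120 hpf in 0.64% DMSO; somite malformation scored present/absent by brightfield; trimethyltin 5 uM positive control; dead embryos not scored.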

Assay [6] in a line: Tanguay_ZF_120hpf_PFIN_legacy: (Legacy) Oregon State University Tanguay Lab 120 Hour Post-fertilization zebrafish Assay for Pectoral Fin Malformation (AID 2283648).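 Also: each larva judged yes or no for fin defect by brightfield with dead larvae skipped.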 A digest of the protocol:
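Tropical 5D wild-type embryos, dechorionated with pronase at 4 hpf, were placed singly in wells at 6 hpf and statically exposed until 120 hpf at 28C, sealed and dark, with 0.64% (vol/vol) final DMSO; pectoral fin malformation scored present/absent.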

Assay [7] is described as follows: Tanguay_ZF_120hpf_CFIN_legacy: (Legacy) Oregon State University Tanguay Lab 120 Hour Post-fertilization zebrafish Assay for Caudal Fin Malformation (AID 2283649). A digest of the protocol: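 Dechorionated Tropical 5D wild-type embryos, one per well from 6 hpf, static exposure to 120 hpf at 28C in 0.64% DMSO. Caudal fin malformation scored by brightfield as present/absent; not scored in dead embryos.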

A short description of assay [8]: Tanguay_ZF_120hpf_PIG_legacy: (Legacy) Oregon State University Tanguay Lab 120 Hour Post-fertilization zebrafish Assay for Pigmentation Malformation (AID 2283650). The procedure, abridged: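 Tropical 5D wild-type zebrafish embryos, dechorionated with pronase at 4 hpf, were exposed singly from 6 hpf to 120 hpf statically at 28C in sealed, dark plates with 0.64% DMSO; pigmentation scored present/absent by brightfield microscopy, fitted against DMSO.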

Assay [9] is described as follows: Tanguay_ZF_120hpf_CIRC_legacy: (Legacy) Oregon State University Tanguay Lab 120 Hour Post-fertilization zebrafish Assay for Circulatory Malformation (AID 2283651). The procedure, abridged:
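Using wild-type Tropical 5D zebrafish, we exposed dechorionated embryos from 6 to 120 hpf in embryo medium with 0.64% DMSO. Circulatory defects were scored as present or absent; 5uM trimethyltin chloride served as positive control.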

Read-out in assay [10]: kallikrein-3 (KLK3), KLK3 (gene 354)
In words: LTEA_HepaRG_KLK3: Life Technologies and Expression Analysis (LTEA) Assay for kallikrein-3 (KLK3) using HepaRG (AID 2283652; active = hit-call score of the fitted dose curve at least 0.9, where 1 is the maximum; inactive = score below 0.9). The conditions noted are these: mRNA level, 48 h; actives raise or lower the signal. Here is the method: LTEA_HepaRG is a cell based, multiplexed-readout assay that uses HepaRG, a human liver cell line, with measurements taken at 48 hours after chemical dosing on a 96-well plate.LTEA_HepaRG_KLK3 is one of 102 assay component(s) measured in the LTEA HepaRG cell culture assay. It is a marker of Cellular remodeling.Data from the assay component LTEA_HepaRG_KLK3 was analyzed into 1 endpoint. This assay endpoint, LTEA_HepaRG_KLK3, was analyzed with bidirectional fitting relative to DMSO as the negative control and baseline of activity. Using a type of inducible reporter, measures of mRNA induction for gain or loss-of-signal activity can be used to understand regulation of transcription factor activity. To generalize the intended target to other relatable targets, this assay endpoint is annotated to the protease intended target family, where the subfamily is Cellular remodeling.
A total of 1060 chemcials from the ToxCast library were tested in eight-point concentration-response experiments. Cell culture and cytotoxicity assays were conducted at Thermo Fisher Scientific's Custom Services facility (Madison, WI). A single lot of human HepaRG cells (Thermo Fisher Scientific, Frederick, MD) was used for the cell culture experiments. 96-well format collagen type I coated plates of human HepaRG cells were prepared using established methods. Briefly, cryopreserved HepaRG cells were thawed, plated at a density of approximately 100,000 cells/well in HepaRG Thaw, Plate, and General Purpose media (HPRG770, Thermo Fisher Scientific), and incubated for 48 hours. […] Fluidigm's 96.96 Dynamic ArrayTM (Fluidigm, Amsterdam, the Netherlands) technology was used for gene expression analyses by quantitative reverse transcription polymerase chain reaction (qRT-PCR, performed by Quintiles/Expression Analysis, Durham, NC)89. […]

On to `Cc1cc(C)nc(Nc2ccccc2)n1`, for which the result in [1], in [2], in assay [3], in assay [4], in [5] and in assay [6] was inactive. Moreover, the molecule was called inactive in assay [7], in [8] and in [9].

In general, AC50 refers to the concentration at which the activity in the assay is half-maximal. Take `CCNC(=O)NC(=O)C(C#N)=NOC`: the AC50 in [1] was 19.6 µM (active); in assay [3], 47 µM (active); in [5] it was 41.6 µM (active); in [6], 45.6 µM (active). Besides, the molecule was called inactive in assay [2], in [4], in assay [7] and in assay [9].

Regarding `CCOc1cc(C(C)(C)C)ccc1C1COC(c2c(F)cccc2F)=N1` (stereo unspecified), the call in assay [1], in assay [3], in assay [4], in assay [5], in assay [6] and in assay [7] was inactive.

Consider `CCCCOCN(C(=O)CCl)c1c(CC)cccc1CC`, for which the molecule was classed as inactive in assay [2], in assay [3], in assay [4], in assay [5], in assay [6] and in [7]. Moreover, the molecule was called inactive in assay [8].

In the case of `CCOc1nc(C(Cl)(Cl)Cl)ns1`, the result in assay [1], in assay [3], in [4], in assay [5], in [7] and in assay [8] was inactive.

For `CCN(CC)C(=O)C(C)Oc1cccc2ccccc12` (stereo unspecified), the molecule was classed as inactive in assay [1], in [2], in assay [3], in assay [4], in [5] and in assay [6]. For the same molecule, the molecule was called inactive in assay [7], in assay [8] and in [9].

As to `COC(=O)c1c(C(F)F)nc(C(F)(F)F)c(C2=NCCS2)c1CC(C)C`, the result in [1], in assay [2], in assay [3], in assay [4], in [5] and in assay [6] was inactive. Also, the molecule was classed as inactive in [7], in assay [8] and in [9].

Consider `CCN(CC)c1nc(C)cc(OP(=S)(OC)OC)n1`, for which the outcome in assay [1], in assay [2], in assay [3], in assay [4], in assay [5] and in assay [6] was inactive. Moreover, the molecule was called inactive in assay [7] and in [8].

Turning to `CN/C(=N\[N+](=O)[O-])NCc1cnc(Cl)s1`, the outcome in assay [1], in assay [2], in assay [3], in assay [4], in [5] and in assay [6] was inactive. For the same molecule, the call in assay [7] and in assay [9] was inactive.

Regarding `CCCC(=NOCC)C1=C(O)CC(CC(C)SCC)CC1=O` (stereo unspecified), the outcome in assay [1], in assay [2], in assay [3], in assay [4], in assay [5] and in assay [6] was inactive. For the same molecule, the result in assay [7], in assay [8] and in assay [9] was inactive.

Consider `O=C(Nc1ccccc1-c1ccc(Cl)cc1)c1cccnc1Cl`, for which the molecule was classed as inactive in assay [1], in [2], in assay [3], in assay [4], in assay [5] and in assay [6]. For the same molecule, the outcome in assay [8] and in assay [9] was inactive.

As to `CCCN(CC)CC1COC2(CCC(C(C)(C)C)CC2)O1` (stereo unspecified), the molecule was called inactive in assay [2], in [3], in assay [4], in assay [5], in [6] and in [7]. Also, the result in [8] and in assay [9] was inactive.

As for `CC(C)Oc1cccc(NC(=O)c2ccccc2C(F)(F)F)c1`, the AC50 was 40.4 µM (active) in assay [1], 48.1 µM (active) in [3] and 38.3 µM (active) in [4]. Moreover, the result in assay [2], in assay [5], in assay [6], in [7], in [8] and in [9] was inactive. In addition, the molecule was classed as inactive in assay [10].

As for `COCC(=O)N(c1c(C)cccc1C)C(C)C(=O)OC` (stereo unspecified), the result in [1], in assay [3], in assay [4], in assay [5], in assay [7] and in [8] was inactive. For the same molecule, the call in [9] was inactive.

As to `CC1(C)C(C=C(Cl)Cl)C1C(=O)OC(C#N)c1cccc(Oc2ccccc2)c1` (stereo unspecified), the result in assay [2], in assay [4], in assay [7], in assay [8] and in [9] was inactive. Moreover, the AC50 in assay [3] was 1.66 µM (active); in assay [5] it was 1.86 µM (active); in [6], 0.994 µM (active).

For `COP(=S)(OC)Oc1ccc([N+](=O)[O-])c(C)c1`, the result in assay [2], in assay [3], in assay [4], in assay [5], in assay [6] and in assay [7] was inactive. Moreover, the molecule was called inactive in assay [8] and in assay [9].

For the molecule `COc1cc(OC)nc(NC(=O)NS(=O)(=O)c2ncccc2OCC(F)(F)F)n1`, the outcome in [2], in [3], in assay [4], in assay [5], in assay [6] and in [7] was inactive. The molecule was classed as inactive in assay [8] and in [9].
